Paper PMC7862700, “An all-to-all approach to the identification of sequence-specific readers for epigenetic DNA modifications on cytosine”

Key:
Experiment in all cases: DAPPL (digital affinity profiling via proximity ligation, sequencing); 10 mM Tris-HCl pH 7.5, 50 mM NaCl, 1 mM DTT, 4% glycerol, room temperature, 30 min; GST-TFs on glutathione beads, 16-mer random dsDNA library, 0.1% formaldehyde crosslink after washing; high values mean tight binding
Details in all cases: protein: recombinant; tags: N-terminal GST; dsDNA, one strand shown
FLI1 = molecular target: T1, FLI1 (Homo sapiens, UniProt Q01543 1-452)
T1 sequence: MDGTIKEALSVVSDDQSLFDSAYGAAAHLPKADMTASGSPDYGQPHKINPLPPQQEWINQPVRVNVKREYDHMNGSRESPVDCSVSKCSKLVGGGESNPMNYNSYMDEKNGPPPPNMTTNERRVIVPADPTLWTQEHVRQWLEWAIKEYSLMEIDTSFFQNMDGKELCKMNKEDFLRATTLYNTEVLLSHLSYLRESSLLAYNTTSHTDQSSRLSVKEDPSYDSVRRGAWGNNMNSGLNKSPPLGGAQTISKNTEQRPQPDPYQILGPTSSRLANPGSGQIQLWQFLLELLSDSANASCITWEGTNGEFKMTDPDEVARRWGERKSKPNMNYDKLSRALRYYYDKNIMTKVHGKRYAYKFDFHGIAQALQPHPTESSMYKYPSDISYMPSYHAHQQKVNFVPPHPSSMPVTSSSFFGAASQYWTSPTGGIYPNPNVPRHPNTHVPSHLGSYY
In short: (§1)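 Human transcription factors fused to GST were expressed in yeast, captured on glutathione beads, given DNA barcodes and pooled with a GST-only negative control. Pools were incubated with 200 nmole of a 16-mer random double-stranded DNA library in Tris/NaCl/DTT/glycerol buffer at room temperature for 30 min. They were then washed, crosslinked with 0.1% formaldehyde, proximity-ligated (BsaI/T4 ligase, 1 h, 37 °C), PCR-amplified and sequenced on an Illumina NextSeq500. Binding signal is each 6-mer's read frequency for a factor divided by its frequency for the GST control.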

ELK1 = molecular target: T2, ELK1 (Homo sapiens, UniProt P19419 1-428)
T2 sequence: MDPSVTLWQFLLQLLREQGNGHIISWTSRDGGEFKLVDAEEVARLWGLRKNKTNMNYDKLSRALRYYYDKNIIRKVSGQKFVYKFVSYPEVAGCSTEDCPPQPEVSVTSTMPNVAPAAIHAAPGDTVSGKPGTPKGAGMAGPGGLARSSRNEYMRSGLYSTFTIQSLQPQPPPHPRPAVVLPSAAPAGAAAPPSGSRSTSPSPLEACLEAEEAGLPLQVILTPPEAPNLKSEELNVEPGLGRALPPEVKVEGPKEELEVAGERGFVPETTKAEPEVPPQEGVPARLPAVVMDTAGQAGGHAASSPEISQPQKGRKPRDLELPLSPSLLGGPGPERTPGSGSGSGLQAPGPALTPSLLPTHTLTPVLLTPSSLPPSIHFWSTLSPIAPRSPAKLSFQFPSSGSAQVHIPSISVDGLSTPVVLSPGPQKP
In short: as §1

GABPA = molecular target: T3, GABPA (Homo sapiens, UniProt Q06546 1-454)
T3 sequence: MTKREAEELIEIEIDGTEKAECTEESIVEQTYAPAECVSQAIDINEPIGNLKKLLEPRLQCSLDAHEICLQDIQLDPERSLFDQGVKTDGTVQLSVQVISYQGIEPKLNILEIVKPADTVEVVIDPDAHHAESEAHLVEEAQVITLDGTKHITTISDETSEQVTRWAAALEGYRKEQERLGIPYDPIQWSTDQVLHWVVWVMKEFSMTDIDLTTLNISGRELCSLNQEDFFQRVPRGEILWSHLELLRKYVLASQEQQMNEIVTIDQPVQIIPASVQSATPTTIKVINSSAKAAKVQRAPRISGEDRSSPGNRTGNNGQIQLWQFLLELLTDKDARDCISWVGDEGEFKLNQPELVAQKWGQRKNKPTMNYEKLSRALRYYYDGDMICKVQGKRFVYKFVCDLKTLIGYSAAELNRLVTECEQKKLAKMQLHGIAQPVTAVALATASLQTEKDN
In short: as §1

ERG = molecular target: T4, ERG (Homo sapiens, UniProt P11308 1-479)
T4 sequence: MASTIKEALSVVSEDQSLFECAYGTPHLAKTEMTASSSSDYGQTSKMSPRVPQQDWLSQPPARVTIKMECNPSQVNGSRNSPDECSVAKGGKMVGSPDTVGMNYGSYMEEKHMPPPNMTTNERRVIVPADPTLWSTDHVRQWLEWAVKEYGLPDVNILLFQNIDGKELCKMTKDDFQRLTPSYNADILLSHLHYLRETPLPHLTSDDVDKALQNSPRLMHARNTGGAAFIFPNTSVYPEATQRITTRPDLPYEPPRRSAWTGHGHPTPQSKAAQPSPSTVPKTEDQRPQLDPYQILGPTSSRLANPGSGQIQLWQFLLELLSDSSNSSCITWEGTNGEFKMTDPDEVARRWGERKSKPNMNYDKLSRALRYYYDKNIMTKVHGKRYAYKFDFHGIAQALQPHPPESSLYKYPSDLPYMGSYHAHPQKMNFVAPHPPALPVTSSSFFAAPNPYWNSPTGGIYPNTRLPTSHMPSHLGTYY
In short: as §1

ELF1 = ELF1 (Homo sapiens, UniProt P32519 1-619)
Chain of ELF1 (P32519 whole entry): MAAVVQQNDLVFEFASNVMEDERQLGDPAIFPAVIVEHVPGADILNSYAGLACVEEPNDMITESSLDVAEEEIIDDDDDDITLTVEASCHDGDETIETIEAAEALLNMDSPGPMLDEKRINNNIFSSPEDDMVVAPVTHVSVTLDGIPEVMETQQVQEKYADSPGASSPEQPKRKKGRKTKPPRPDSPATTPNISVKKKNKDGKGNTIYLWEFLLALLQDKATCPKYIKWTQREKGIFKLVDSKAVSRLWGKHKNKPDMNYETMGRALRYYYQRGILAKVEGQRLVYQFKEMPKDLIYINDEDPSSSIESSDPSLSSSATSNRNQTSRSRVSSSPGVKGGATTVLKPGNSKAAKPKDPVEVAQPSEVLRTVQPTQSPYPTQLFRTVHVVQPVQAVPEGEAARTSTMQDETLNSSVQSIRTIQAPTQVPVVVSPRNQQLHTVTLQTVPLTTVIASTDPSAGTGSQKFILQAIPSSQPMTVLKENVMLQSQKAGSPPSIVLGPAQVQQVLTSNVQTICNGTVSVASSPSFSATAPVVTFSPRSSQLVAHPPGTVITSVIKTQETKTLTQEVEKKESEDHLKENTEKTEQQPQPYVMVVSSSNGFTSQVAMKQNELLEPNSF
In short: as §1

EHF = molecular target: T5, EHF (Homo sapiens, UniProt Q9NZC4 1-300)
T5 sequence: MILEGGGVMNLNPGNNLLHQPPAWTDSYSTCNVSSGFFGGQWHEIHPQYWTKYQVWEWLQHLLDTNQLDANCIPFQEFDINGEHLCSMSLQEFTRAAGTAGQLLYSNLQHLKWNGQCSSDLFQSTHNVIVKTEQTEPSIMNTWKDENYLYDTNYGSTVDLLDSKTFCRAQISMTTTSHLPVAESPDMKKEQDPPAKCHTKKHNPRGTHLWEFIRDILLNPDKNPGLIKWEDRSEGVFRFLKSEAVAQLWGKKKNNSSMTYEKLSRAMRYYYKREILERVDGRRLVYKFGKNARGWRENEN
In short: as §1

SPI1 [1] = molecular target: SPI1 (Homo sapiens, UniProt P17947 1-270)
In short: as §1

SPIB = SPIB (Homo sapiens, UniProt Q01892 1-262)
Chain of SPIB (Q01892 whole entry): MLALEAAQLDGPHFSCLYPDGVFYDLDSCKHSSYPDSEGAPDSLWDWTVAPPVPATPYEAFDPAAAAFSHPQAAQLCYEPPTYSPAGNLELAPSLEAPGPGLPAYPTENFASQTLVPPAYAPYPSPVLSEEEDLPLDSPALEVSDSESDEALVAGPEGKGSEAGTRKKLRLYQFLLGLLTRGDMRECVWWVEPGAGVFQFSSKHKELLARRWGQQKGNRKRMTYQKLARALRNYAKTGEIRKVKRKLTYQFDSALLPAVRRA
In short: as §1

SPI1 [2] = molecular target: SPI1 (Homo sapiens, UniProt P17947 1-270); remark: listed apart in the source
In short: as §1

ELK3 = molecular target: T6, ELK3 (Homo sapiens, UniProt P41970 1-407)
T6 sequence: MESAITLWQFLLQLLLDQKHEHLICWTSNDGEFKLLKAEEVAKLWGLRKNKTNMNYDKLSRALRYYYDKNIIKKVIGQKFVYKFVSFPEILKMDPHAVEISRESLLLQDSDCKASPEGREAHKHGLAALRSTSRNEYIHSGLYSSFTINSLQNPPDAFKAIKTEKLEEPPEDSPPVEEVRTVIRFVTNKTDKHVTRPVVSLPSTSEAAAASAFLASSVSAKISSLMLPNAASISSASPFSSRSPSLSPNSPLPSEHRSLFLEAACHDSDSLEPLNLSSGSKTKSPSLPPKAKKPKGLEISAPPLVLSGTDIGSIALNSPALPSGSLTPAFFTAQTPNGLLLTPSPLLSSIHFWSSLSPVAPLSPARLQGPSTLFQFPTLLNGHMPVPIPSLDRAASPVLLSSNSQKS
In short: as §1

TCACTA
binding signal (FLI1): 1.21 fold enrichment (6-mer frequency, TF over GST control)
binding signal (ELK1): 1.22 fold enrichment (6-mer frequency, TF over GST control)
binding signal (GABPA): 1.17 fold enrichment (6-mer frequency, TF over GST control)
binding signal (ERG): 1.17 fold enrichment (6-mer frequency, TF over GST control)
binding signal (ELF1): 1.21 fold enrichment (6-mer frequency, TF over GST control)
binding signal (EHF): 1.17 fold enrichment (6-mer frequency, TF over GST control)
binding signal (SPI1 [1]): 1.23 fold enrichment (6-mer frequency, TF over GST control)
binding signal (SPIB): 1.25 fold enrichment (6-mer frequency, TF over GST control)

TTGAGG
binding signal (FLI1): 1.23 fold enrichment (6-mer frequency, TF over GST control)
binding signal (ELK1): 1.09 fold enrichment (6-mer frequency, TF over GST control)
binding signal (GABPA): 1.16 fold enrichment (6-mer frequency, TF over GST control)
binding signal (ERG): 1.06 fold enrichment (6-mer frequency, TF over GST control)
binding signal (ELF1): 1.08 fold enrichment (6-mer frequency, TF over GST control)
binding signal (EHF): 1.11 fold enrichment (6-mer frequency, TF over GST control)
binding signal (SPI1 [1]): 1.27 fold enrichment (6-mer frequency, TF over GST control)

CCCCGA
binding signal (FLI1): 1.23 fold enrichment (6-mer frequency, TF over GST control)
binding signal (ELK1): 1.2 fold enrichment (6-mer frequency, TF over GST control)
binding signal (GABPA): 1.21 fold enrichment (6-mer frequency, TF over GST control)
binding signal (ERG): 1.16 fold enrichment (6-mer frequency, TF over GST control)
binding signal (ELF1): 1.16 fold enrichment (6-mer frequency, TF over GST control)
binding signal (EHF): 1.14 fold enrichment (6-mer frequency, TF over GST control)
binding signal (SPI1 [1]): 1.15 fold enrichment (6-mer frequency, TF over GST control)
binding signal (SPIB): 1.23 fold enrichment (6-mer frequency, TF over GST control)

AGTGTT
binding signal (FLI1): 1.05 fold enrichment (6-mer frequency, TF over GST control)
binding signal (ELK1): 1.16 fold enrichment (6-mer frequency, TF over GST control)
binding signal (GABPA): 1.14 fold enrichment (6-mer frequency, TF over GST control)
binding signal (ERG): 1.15 fold enrichment (6-mer frequency, TF over GST control)
binding signal (ELF1): 1.08 fold enrichment (6-mer frequency, TF over GST control)
binding signal (EHF): 1.02 fold enrichment (6-mer frequency, TF over GST control)
binding signal (SPI1 [1]): 1.32 fold enrichment (6-mer frequency, TF over GST control)
binding signal (SPIB): 1.15 fold enrichment (6-mer frequency, TF over GST control)

TAGATT
binding signal (FLI1): 1.17 fold enrichment (6-mer frequency, TF over GST control)
binding signal (ELK1): 1.2 fold enrichment (6-mer frequency, TF over GST control)
binding signal (GABPA): 1.18 fold enrichment (6-mer frequency, TF over GST control)
binding signal (ERG): 1.2 fold enrichment (6-mer frequency, TF over GST control)
binding signal (ELF1): 1.17 fold enrichment (6-mer frequency, TF over GST control)
binding signal (EHF): 1.24 fold enrichment (6-mer frequency, TF over GST control)
binding signal (SPI1 [1]): 1.16 fold enrichment (6-mer frequency, TF over GST control)
binding signal (SPIB): 1.24 fold enrichment (6-mer frequency, TF over GST control)

CCGAGC
binding signal (FLI1): 1.17 fold enrichment (6-mer frequency, TF over GST control)
binding signal (ELK1): 1.25 fold enrichment (6-mer frequency, TF over GST control)
binding signal (GABPA): 1.2 fold enrichment (6-mer frequency, TF over GST control)
binding signal (ERG): 1.11 fold enrichment (6-mer frequency, TF over GST control)
binding signal (ELF1): 1.15 fold enrichment (6-mer frequency, TF over GST control)
binding signal (EHF): 1.12 fold enrichment (6-mer frequency, TF over GST control)
binding signal (SPI1 [1]): 1.12 fold enrichment (6-mer frequency, TF over GST control)
binding signal (SPIB): 1.19 fold enrichment (6-mer frequency, TF over GST control)

CGGAAG
binding signal (FLI1): 2.85 fold enrichment (6-mer frequency, TF over GST control)
binding signal (ELK1): 3.3 fold enrichment (6-mer frequency, TF over GST control)
binding signal (GABPA): 2.61 fold enrichment (6-mer frequency, TF over GST control)
binding signal (ERG): 3.44 fold enrichment (6-mer frequency, TF over GST control)
binding signal (ELF1): 2.8 fold enrichment (6-mer frequency, TF over GST control)
binding signal (EHF): 3.07 fold enrichment (6-mer frequency, TF over GST control)
binding signal (SPI1 [2]): 3.49 fold enrichment (6-mer frequency, TF over GST control)
binding signal (SPIB): 3.01 fold enrichment (6-mer frequency, TF over GST control)
binding signal (ELK3): 3.41 fold enrichment (6-mer frequency, TF over GST control)

GCTTAG
binding signal (FLI1): 1.14 fold enrichment (6-mer frequency, TF over GST control)
binding signal (ELK1): 1.06 fold enrichment (6-mer frequency, TF over GST control)
binding signal (GABPA): 1.19 fold enrichment (6-mer frequency, TF over GST control)
binding signal (ERG): 1.18 fold enrichment (6-mer frequency, TF over GST control)
binding signal (ELF1): 1.15 fold enrichment (6-mer frequency, TF over GST control)
binding signal (EHF): 1.11 fold enrichment (6-mer frequency, TF over GST control)
binding signal (SPI1 [1]): 1.1 fold enrichment (6-mer frequency, TF over GST control)
binding signal (SPIB): 1.09 fold enrichment (6-mer frequency, TF over GST control)
